This is a sample that favours compounds with a hit; in the whole collection about 18% have one here.
DT40 TDP1 CPT: DT40-hTDP1 cell growth loss with CPT | chicken DT40 Tdp1-/-;hTDP1 cells + 20 nM CPT, ATP luminescence, 48 h | Potency, µM (top dose mostly 46.2 µM), without a hit: top-dose activity change, negative = growth inhibition, actives largely listed as inhibitors | 420,000 tested, 12% active | AID 686979; also: potency is read from the fitted curve at half-maximal effect; nearly all actives have a fitted effect of over 55% in size
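Cell growth measured by CellTiter-Glo luminescence after a minimum 48 h, 37 C compound exposure with 20 nM CPT in Tdp1-knockout DT40 cells stably expressing hTDP1, seeded 400/well; qHTS titration format.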
DT40 TDP1 no CPT: qHTS for Inhibitors of human tyrosyl-DNA phosphodiesterase 1 (TDP1): qHTS in cells in absence of CPT. DT40 Tdp1-/- hTDP1 cells, no CPT, ATP luminescence, 48 h. Potency, µM (highest dose often 46.2 µM), without a hit: at the highest dose activity change, negative = growth inhibition, hits mostly inhibitors. 420,000 tested, 15% active; also: potency is read from the fitted curve at half-maximal effect; nearly all actives have a fitted effect of over 55% in size
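No-CPT arm: Tdp1-/-;hTDP1 DT40 cells (400/well) plus compounds, incubated ≥48 hr at 37 °C. Readout CellTiter-Glo luminescence.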
CtBP-E1A inh: blocks the CtBP interaction with E1A | 340,000 tested, 0.49% active | activity change, % (test concentration not listed) | AlphaScreen GST-E1A/His-CtBP binding, 1536-well; hits give low values; in the data active = activity change below about -65%; inconclusive = mostly about -30% to -63%
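In 5 uL wells, 23 nL compound meets equimolar GST-E1A and His-CtBP (5X stock 125 nM each) for 2 h, 37 °C. Beads (5X, 50 ug/mL) then 1 h, 37 °C, dark.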
IL1B secr inh: inflammasome signaling inhibition, IL-1 beta readout; AID 743279; THP-1 LPS/ATP IL-1B secretion, AlphaLISA, 16 h; hits give low values; 360,000 tested, 4.7% active; activity change, % at 57.5 µM; in the data active = activity change below about -50%; inconclusive = mostly about -30% to -49%
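Secreted IL-1B measured by AlphaLISA bead assay after 16 h compound exposure of THP-1 cells; compounds (final up to 57.5 uM) added 1 h before LPS (250 ng/mL) and ATP (1.25 mM) stimulation; lower signal means less secretion.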
Six1-Eya2 inh: inhibitors of human Six1/Eya2 interaction; Q15475+O00167; AlphaScreen GST-Six1/His-Eya2 binding, biochemical; hits give low values; activity change, % (test concentration not listed); 360,000 tested, 0.56% active; AID 651725; in the data active = activity change below about -65%; inconclusive = mostly about -30% to -63%
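AlphaScreen luminescence read after one hour at 37 °C in darkness. Pin-transferred compounds met GST-Six1 and His-Eya2 protein (5X stock 250 nM/500 nM) plus glutathione donor and Ni-chelate acceptor beads (5X, 50 ug/mL).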
TDP1 inh: TDP1 (human) enzyme inhibition; Q9NUW8; recombinant TDP1, AlphaScreen DNA substrate cleavage; Potency, µM (highest dose often 130 µM), inactives show at the top dose activity change, negative = inhibition, usual class: inhibitors; 350,000 tested, 0.28% active; AID 485290; also: potency is read from the fitted curve at half-maximal effect; nearly all actives have a fitted effect of over 40% in size
Target sequence (Q9NUW8 whole entry, looked up): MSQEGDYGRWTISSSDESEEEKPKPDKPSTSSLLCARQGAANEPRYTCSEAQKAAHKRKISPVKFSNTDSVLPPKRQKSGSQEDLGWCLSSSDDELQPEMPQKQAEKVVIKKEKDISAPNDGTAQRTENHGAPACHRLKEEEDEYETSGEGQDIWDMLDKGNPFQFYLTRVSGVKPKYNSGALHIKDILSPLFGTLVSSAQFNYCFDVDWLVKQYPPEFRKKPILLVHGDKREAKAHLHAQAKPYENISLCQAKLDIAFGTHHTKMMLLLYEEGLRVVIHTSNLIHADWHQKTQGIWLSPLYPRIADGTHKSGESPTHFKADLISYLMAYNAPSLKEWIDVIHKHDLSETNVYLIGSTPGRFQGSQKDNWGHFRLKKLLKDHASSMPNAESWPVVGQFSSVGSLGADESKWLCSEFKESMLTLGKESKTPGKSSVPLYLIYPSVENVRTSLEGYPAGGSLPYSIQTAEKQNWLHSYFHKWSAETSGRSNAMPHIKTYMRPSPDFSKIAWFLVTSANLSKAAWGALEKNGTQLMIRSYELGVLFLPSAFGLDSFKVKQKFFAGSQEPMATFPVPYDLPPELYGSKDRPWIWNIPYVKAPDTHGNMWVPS
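Here, a 5' biotin and 3' phosphotyrosine-FITC DNA oligonucleotide reports Tdp1 activity: intact substrate bridges AlphaScreen beads, while cleavage leaves a 3' phosphate and drops signal. All incubations at room temperature.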
* = called active by the depositor; ? = inconclusive; . = no result given; ! = repeats disagree. Unless noted, calls follow the shape of the dose curve; as a rule, active = well fitted curve in the direction sought with a large enough effect; inconclusive = small, poorly fitted or top-dose-only effect, or another doubt; inactive = no such curve, though single readings can be large; an effect the other way counts as inactive or inconclusive. % is scaled to controls: 0 for no effect and ±100 for the full control effect.

SMILES	DT40 TDP1 CPT	DT40 TDP1 no CPT	CtBP-E1A inh	IL1B secr inh	Six1-Eya2 inh	TDP1 inh
FC(F)(F)c1ccc(Cl)c(NC(=S)N/N=C/c2ccccc2C(F)(F)F)c1	?	?	4.6	-4.0	14.7	-5.6%
CN(Cc1cccc(Cl)c1Cl)C(=O)c1cccc(S(=O)(=O)N2CCN(Cc3ccccc3)CC2)c1	?	16.4µM*	3.0	-10.5	-12.2	3.0%
CCN(CC)c1ccc(C=Nc2ccccc2C)c(O)c1	0.1%	9.1%	7.9	3.1	0.9	-2.7%
COc1cc(NC(=O)CSc2nc3ccccc3c(=O)n2C)ccc1NC(=O)c1ccco1	-19.8%	?	-4.3	?	-3.0	1.9%
COc1ccc(C(=O)Nc2ccccc2)cc1NC(=O)c1cccs1	-30.0%	?	?	5.4	-3.2	1.2%
O=C1C=CC[C@H](/C=C/C[C@@H](O)C[C@H](O)CCc2ccccc2)O1	?	?	-6.4	-96.5*	2.1	.
COC(=O)C1(Cc2cc(-c3ccccc3)no2)CCN(C(=O)OC(C)(C)C)CC1	?	?	4.5	-20.8	3.6	.
N#C/C(=C\c1cccc2ccccc12)c1nn(-c2ccccc2)c(N)c1C#N	?	?	-2.4	32.0	-0.8	.
Cc1cc(NC(=O)c2ccccc2F)ccc1-c1nc2ccccc2s1	?	?	.	.	.	-1.5%
CC12CCC(C(=O)N/N=C/c3ccc(O)cc3O)(OC1=O)C2(C)C (configuration not stated)	10.3µM*	10.3µM*	-88.5*	161.2	-67.5*	6.2%
COCCNC(=O)/C(C#N)=C/c1c(N2CCN(C)CC2)nc2c(C)cccn2c1=O	1.8%	-8.2%	-76.4*	8.3	-2.0	.
CCOc1ccc(N(C)C(=O)CCc2nnc3ccc(N4CCC5(CC4)OCCO5)nn23)cc1	-12.6%	19.5%	-7.9	-7.9	0.5	3.0%
Cc1c(Cl)cccc1NC(=S)N=Nc1c(O)n(CN2CCOCC2)c2ccccc12	5.8µM*	1.46µM*	-18.1	3.3	-24.3	7.9%
C[C@H](CO)N1C[C@H](C)[C@@H](CN(C)Cc2ccc(C(=O)O)cc2)Oc2c(NC(=O)C3CC3)cccc2C1=O	1.2%	-5.9%	1.4	25.5	3.4	2.2%
Cc1ccc(-c2csc3nc(C)n(-n4cccc4)c(=O)c23)o1	1.4%	-7.4%	-4.8	38.0	-0.3	0.0%
Cc1cc2nc(C3CCCCC3)c(Cc3cccc(Cl)c3)n2c(C)c1Br	-18.0%	-25.2%	4.9	38.4	-1.0	.
Oc1ccc(C=NNc2nc3ccccc3s2)c(O)c1	3.66µM*	4.11µM*	-24.9	-0.7	-16.6	.
CC(=O)NC1C(OC2OC(CC(O)C3OC([N+]4=CCC(=O)NC4=O)C(O)C3O)C(O)C(O)C2NC(=O)/C=C/CCCCCCCCC(C)C)OC(CO)C(O)C1O (configuration not stated)	0.114µM*	0.0904µM*	.	.	.	13.4%
CC(C)Sc1nnc(CNC(=O)C23CC4CC(CC(C4)C2)C3)n1Cc1ccccc1	?	?	6.7	?	1.1	-7.0%
O=C(C1=C[C@H](c2coc3ccccc3c2=O)C[C@H](OCCCCO)O1)N1CCN(Cc2ccc3c(c2)OCO3)CC1	20.6µM*	16.4µM*	-0.6	.	-5.7	3.8%
COc1ccc(NC(=O)COc2cccc3c2CCN(Cc2cccnc2)C3=O)c(OC)c1	11.6µM*	10.3µM*	-82.2*	-25.9	-75.1*	4.6%
O=C(Nc1cc(OC(=O)C(F)(F)F)c2nonc2c1OC(=O)C(F)(F)F)C(F)(F)F	10µM*	11.2µM*	.	.	.	5.8%
O=S(=O)(Cc1ncc(C(F)(F)F)cc1Cl)c1ccccc1	23.1µM*	?	6.2	12.7	7.5	-0.2%
COc1ccc(-c2csc(NC(=O)c3ccc(S(=O)(=O)N4CCc5ccccc5C4)cc3)n2)cc1	-13.0%	?	-14.2	13.9	-18.0	1.8%
COc1ccc(Cl)cc1NC(=O)CSc1nc(-c2ccccc2)c2ccccc2n1	7.31µM*	20.6µM*	.	.	.	0.0%
Cc1cccc(CNC(=O)C2CCN(S(=O)(=O)c3ccc4c(c3)CCCN4C(=O)C3CCC3)CC2)c1	13µM*	8.2µM*	.	.	.	6.6%

Source: PubChem
